Data published in PubChem BioAssay (NCI).
The panel holds about 83,000 compounds, 20% with a hit somewhere; the sample as a whole holds those more often.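 96-well plates, one dose, 48 hours. Percent growth reported; active if below 10.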 The source made the active and inactive calls.

Experiments:
Assay in all cases: NCI-60 one-dose screen, 48 h (100 = growth as untreated, 0 = no growth, -100 = all killed)
Conditions in all cases: 10 µM unless noted
NCI-H23 lung = tested on: NCI-H23 lung
NCI-H226 lung = tested on: NCI-H226 lung
NCI-H322M lung = tested on: NCI-H322M lung
HOP-62 NSCLC = tested on: HOP-62 NSCLC
NCI-H460 lung = tested on: NCI-H460 lung
HOP-92 NSCLC = tested on: HOP-92 NSCLC
NCI-H522 lung = tested on: NCI-H522 lung
A549/ATCC NSCLC = tested on: A549/ATCC NSCLC
786-0 renal = tested on: 786-0 renal
COLO 205 colon = tested on: COLO 205 colon
DU-145 prostate = tested on: DU-145 prostate
K-562 leukemia = tested on: K-562 leukemia
MALME-3M melanoma = tested on: MALME-3M melanoma
MDA-MB-231 breast = tested on: MDA-MB-231 breast
RXF 393 renal = tested on: RXF 393 renal
SF-268 CNS = tested on: SF-268 CNS
SF-295 CNS = tested on: SF-295 CNS
SF-539 CNS = tested on: SF-539 CNS
UACC-257 melanoma = tested on: UACC-257 melanoma
M14 melanoma = tested on: M14 melanoma

Measured: growth

CCOC(=O)c1ccc(NC(=S)NC(=O)c2cccc(NC(=O)c3ccc(C)cc3)c2)cc1
inactive: NCI-H23 lung 66.8% | NCI-H226 lung 32.2% | NCI-H322M lung 74.7% | HOP-62 NSCLC 40.4% | NCI-H460 lung 75.9% | HOP-92 NSCLC 36.4% | NCI-H522 lung 50.6% | A549/ATCC NSCLC 48.2% | 786-0 renal 81.2% | COLO 205 colon 77.9% | DU-145 prostate 105% | K-562 leukemia 76.3% | MALME-3M melanoma 71.9% | MDA-MB-231 breast 39.1% | RXF 393 renal 66.9% | SF-268 CNS 102% | SF-295 CNS 90.9% | SF-539 CNS 44.9% | UACC-257 melanoma 78.6% | M14 melanoma 80.7%

C=CC[n+]1cccc2c3ccccc3ccc21
active: MALME-3M melanoma 2.38%
inactive: NCI-H23 lung 27.4% | NCI-H226 lung 58% | NCI-H322M lung 76.7% | HOP-62 NSCLC 44.9% | NCI-H460 lung 23.2% | HOP-92 NSCLC 52.3% | NCI-H522 lung 27.1% | A549/ATCC NSCLC 28.1% | 786-0 renal 66.2% | COLO 205 colon 28.4% | DU-145 prostate 58.4% | K-562 leukemia 27.8% | MDA-MB-231 breast 77.6% | RXF 393 renal 69.7% | SF-268 CNS 22.7% | SF-295 CNS 21.4% | SF-539 CNS 66.6% | UACC-257 melanoma 20.9% | M14 melanoma 65.9%

O=C1/C(=C/c2cccc3c2OCO3)Cc2c(F)cc(Br)cc21
inactive: NCI-H23 lung 97.2% | NCI-H226 lung 106% | NCI-H322M lung 113% | HOP-62 NSCLC 109% | NCI-H460 lung 117% | HOP-92 NSCLC 123% | NCI-H522 lung 104% | A549/ATCC NSCLC 111% | 786-0 renal 107% | COLO 205 colon 128% | DU-145 prostate 115% | K-562 leukemia 109% | MALME-3M melanoma 103% | MDA-MB-231 breast 115% | RXF 393 renal 104% | SF-268 CNS 109% | SF-295 CNS 96% | SF-539 CNS 99.7% | UACC-257 melanoma 114% | M14 melanoma 98.9%

O=C(c1ccc(O)cc1)C1[C@H](c2ccc(Cl)cc2)[C@@H](c2ccccc2)NC12C(=O)Nc1ccc(Br)cc12 (stereo not given in full)
active: NCI-H23 lung -58.7% | NCI-H226 lung -54.7% | NCI-H322M lung -4.19% | HOP-62 NSCLC -28.9% | NCI-H460 lung -45.9% | HOP-92 NSCLC -32.2% | NCI-H522 lung -20.8% | A549/ATCC NSCLC 5.99% | 786-0 renal -52.1% | COLO 205 colon -86.3% | K-562 leukemia -41.7% | MALME-3M melanoma -49% | MDA-MB-231 breast -79.4% | RXF 393 renal -85.9% | SF-268 CNS 3.93% | SF-295 CNS -60.8% | SF-539 CNS -37.5% | M14 melanoma -56.8%
inactive: DU-145 prostate 13.4% | UACC-257 melanoma 65.9%

COc1ccc(-c2cc(-c3ccccc3)c(C#N)c(=O)[nH]2)cc1S(N)(=O)=O
active: MDA-MB-231 breast -18.1%
inactive: NCI-H23 lung 106% | NCI-H226 lung 103% | NCI-H322M lung 113% | HOP-62 NSCLC 97.6% | NCI-H460 lung 104% | HOP-92 NSCLC 110% | NCI-H522 lung 93.3% | A549/ATCC NSCLC 98.7% | 786-0 renal 94.7% | COLO 205 colon 118% | DU-145 prostate 103% | K-562 leukemia 109% | MALME-3M melanoma 97.9% | RXF 393 renal 100% | SF-268 CNS 101% | SF-295 CNS 108% | SF-539 CNS 96.3% | UACC-257 melanoma 98.9% | M14 melanoma 99.7%

O=C(Cn1c(-c2ccccc2)nc2ccccc21)N=Nc1c(O)[nH]c2ccc(Cl)cc12
active: NCI-H226 lung -62.1% | NCI-H322M lung 5% | HOP-62 NSCLC -58.6% | NCI-H460 lung 3.44% | HOP-92 NSCLC -41.7% | A549/ATCC NSCLC 6.42% | 786-0 renal -18.5% | COLO 205 colon -40.3% | DU-145 prostate 6.32% | MALME-3M melanoma 5.8% | MDA-MB-231 breast -42% | RXF 393 renal -63.8% | SF-268 CNS 7.18% | SF-295 CNS -40% | SF-539 CNS -46.6%
inactive: NCI-H23 lung 20.8% | NCI-H522 lung 40.5% | K-562 leukemia 10.6% | UACC-257 melanoma 36.5% | M14 melanoma 14.9%

O=C(Nc1ccc(Br)cc1)Nc1ccc(-c2ccc3c(c2)NC(=O)/C3=C\c2ccc[nH]2)cc1
active: NCI-H460 lung 8.75%
inactive: NCI-H23 lung 30.7% | NCI-H226 lung 66.2% | NCI-H322M lung 46.1% | HOP-62 NSCLC 53.1% | HOP-92 NSCLC 92.1% | NCI-H522 lung 24.1% | A549/ATCC NSCLC 37.7% | 786-0 renal 61% | COLO 205 colon 57.2% | DU-145 prostate 27.9% | K-562 leukemia 18.6% | MALME-3M melanoma 61.6% | MDA-MB-231 breast 66.3% | RXF 393 renal 25.3% | SF-268 CNS 40.3% | SF-295 CNS 22.9% | SF-539 CNS 26.5% | UACC-257 melanoma 75.4% | M14 melanoma 32.3%

O=C(NNC(=S)NCCc1ccccc1)c1ccc(OCc2nc3ccc(Cl)cc3[nH]2)cc1
inactive: NCI-H23 lung 66.3% | NCI-H226 lung 97.7% | NCI-H322M lung 88.8% | HOP-62 NSCLC 97.4% | NCI-H460 lung 82.3% | HOP-92 NSCLC 144% | NCI-H522 lung 78.7% | A549/ATCC NSCLC 73.8% | 786-0 renal 79.1% | COLO 205 colon 131% | DU-145 prostate 79.4% | K-562 leukemia 29.6% | MALME-3M melanoma 65.5% | MDA-MB-231 breast 95.5% | RXF 393 renal 93% | SF-268 CNS 70.4% | SF-295 CNS 61.4% | SF-539 CNS 84.3% | UACC-257 melanoma 79.9% | M14 melanoma 93.9%
